In PubChem BioAssay (EPA / NIEHS):
Where “and” joins values, the source holds several entries; their conditions need not be identical. Equal entries are not always repeated. Inconclusive results are not listed. Some compounds were tested as several samples or in several runs, with calls that do not always agree. Calls of active or inactive are those of the source. How the source made its calls, unless noted: active means hit-call score of the fitted dose curve at least 0.9, where 1 is the maximum; inactive means score below 0.9.

Key:
[1] = read-out: Interleukin-8 (IL8), CXCL8 (gene 3576); assay: BSK_3C_IL8: BioMAP Diversity Plus: 3C Assay for Interleukin-8 (IL8) Biomarker Activity (AID 2283020); details: primary human endothelial cells (HUVEC); actives raise or lower the signal
In short: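 HUVEC, 3C stimulation; 24 h compound exposure; IL-8 read by ELISA; gain or loss of signal fitted relative to DMSO control.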

[2] = read-out: Monokine induced gamma interferon (MIG), CXCL9 (gene 4283); assay: BSK_3C_MIG: BioMAP Diversity Plus: 3C Assay for Monokine induced gamma interferon (MIG) Biomarker Activity (AID 2283021); details: primary human endothelial cells (HUVEC); actives raise or lower the signal;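 on AC50: MIG protein level measured by immunoassay in the treated endothelial cultures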
In short: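 HUVEC, 3C system; 24 h chemical exposure; MIG by ELISA; bidirectional fit vs DMSO baseline.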

[3] = target: human Vitamin D Receptor (VDR), VDR (gene 7421) (UniProt P11473); assay: ATG_VDR_TRANS: Attagene TRANS-FACTORIAL HepG2 Assay for human Vitamin D Receptor (VDR) (AID 2283022; active means hit-call score of the fitted dose curve at least 0.9, where 1 is the maximum)
Sequence of human Vitamin D Receptor (VDR), VDR (gene 7421) (P11473 whole entry, looked up, the tested form may be a part): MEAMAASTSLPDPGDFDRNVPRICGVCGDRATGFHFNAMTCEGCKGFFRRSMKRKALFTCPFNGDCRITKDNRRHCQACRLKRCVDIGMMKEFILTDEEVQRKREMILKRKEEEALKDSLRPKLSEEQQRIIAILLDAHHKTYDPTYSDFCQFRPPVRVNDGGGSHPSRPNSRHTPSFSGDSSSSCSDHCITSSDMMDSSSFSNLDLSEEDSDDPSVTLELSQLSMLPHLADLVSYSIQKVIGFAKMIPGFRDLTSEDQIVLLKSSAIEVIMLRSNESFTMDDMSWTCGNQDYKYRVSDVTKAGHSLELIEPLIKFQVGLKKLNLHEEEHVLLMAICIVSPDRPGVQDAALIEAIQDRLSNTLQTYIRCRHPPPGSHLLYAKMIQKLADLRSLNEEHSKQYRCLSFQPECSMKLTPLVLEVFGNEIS
In short: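 HepG2 cells were transiently transfected with multiple GAL4-UAS reporter units, so signal reflects exogenous chimeric receptor-Gal4 activity. After 24 h compound exposure, reporter mRNA was measured by RT-PCR, fluorescent labelling and capillary electrophoresis, fitted for gain of signal versus DMSO.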

[4] = BSK_3C_SRB: Viability Assessment in the BioMAP Diversity Plus: 3C Assay (AID 2283023); details: primary human endothelial cells (HUVEC);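 further: fitted both ways against DMSO so a hit may be signal rise or drop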
In short: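 Primary human umbilical vein endothelial cells in the 3C system were read 24 h after compound dosing. Total protein was stained with 0.1% sulforhodamine B after 10% TCA fixation and read at 560 nm, with bidirectional fitting against DMSO as baseline.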

[5] = read-out: Matrix Metallopeptidase 1 (MMP1), MMP1 (gene 4312); assay: BSK_BE3C_MMP1: BioMAP Diversity Plus: BE3C Assay for Matrix Metallopeptidase 1 (MMP1) Biomarker Activity (AID 2283024); details: primary human bronchial epithelial cells; actives raise or lower the signal
In short: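 ELISA read-out of MMP1 in human lung bronchial epithelial primary cultures, 24 h post-dose; bidirectional curve fit vs DMSO baseline, gain or loss of signal scored.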

[6] = BSK_3C_Vis: BioMAP Diversity Plus: 3C Assay for Morphology Visualization (AID 2283025); details: primary human endothelial cells (HUVEC);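 further: fitted both ways so gain or loss versus DMSO counts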;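 on AC50: light microscopy image of cell morphology used as background control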
In short: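 HUVEC, 3C system; light microscopy of morphology at 24 h post-dose. Bidirectional fit vs DMSO baseline. Secondary readout, background-control function.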

[7] = read-out: Pselectin, SELP (gene 6403); assay: BSK_4H_Pselectin: BioMAP Diversity Plus: 4H Assay for Pselectin Biomarker Activity (AID 2283026); details: primary human endothelial cells (HUVEC); actives raise or lower the signal
In short: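 HUVEC, 24 h chemical exposure; P-selectin read by ELISA. Bidirectional curve fit vs DMSO baseline; gain or loss of signal scored.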

[8] = BSK_4H_SRB: Viability Assessment in the BioMAP Diversity Plus: 4H Assay (AID 2283027); details: primary human endothelial cells (HUVEC);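 further: cells exposed to compound for 24 h before staining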;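 on AC50: curves fitted both ways versus DMSO so AC50 may be loss or gain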
In short: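 Cytotoxicity readout: sulforhodamine B (0.1%) staining of total protein after 10% TCA fixation, measured at 560 nm in human umbilical vein endothelium at 24 h. DMSO set the baseline; fitting was bidirectional.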

[9] = BSK_BE3C_SRB: Viability Assessment in the BioMAP Diversity Plus: BE3C Assay (AID 2283028); details: primary human bronchial epithelial cells;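 on AC50: fitted both ways so AC50 may mark signal gain or loss versus DMSO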
In short: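 Human primary bronchial epithelial cells were exposed to test chemicals for 24 h. Total protein in parallel cultures was then measured by staining with 0.1% sulforhodamine B after 10% TCA fixation, with absorbance read at 560 nm. Activity was fitted bidirectionally against DMSO.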

[10] = read-out: Thrombomodulin, THBD (gene 7056); assay: BSK_3C_Thrombomodulin: BioMAP Diversity Plus: 3C Assay for Thrombomodulin Biomarker Activity (AID 2283029); details: primary human endothelial cells (HUVEC); actives raise or lower the signal
In short: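 HUVEC, 3C conditions; compound 24 h; thrombomodulin by ELISA; bidirectional curve fit vs DMSO baseline; parallel SRB total-protein staining for cytotoxicity.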

Measured: AC50

CCOC(=O)C1=NOC(c2ccccc2)(c2ccccc2)C1
active: [1] 3.97 µM
inactive: all other assays above

CCc1cccc(C)c1N(C(=O)CS(=O)(=O)O)C(C)COC (stereo unspecified)
inactive: all assays above

COC(OC)(C(=O)c1ccccc1)c1ccccc1
active: [1] 0.016 µM
inactive: all other assays above

C=CC(=O)OCC(C)OCC(C)OCC(C)OC(=O)C=C (stereo unspecified)
active: [1] 20 µM | [2] 35.5 µM | [4] 20 µM | [6] 16 µM | [7] 13.2 µM | [8] 12.1 µM
inactive: [3] | [5] | [9] | [10]

CCCCCCOC(=O)CCCCC(=O)OCCCCCC
inactive: all assays above

CCCCCCCCC(CO)CCCCCC (stereo unspecified)
inactive: all assays above

Oc1ccc(/C=C/c2cc(O)cc(O)c2)cc1
active: [6] 20 µM | [8] 20 µM
inactive: all other assays above

CCCCCC1=CCCC1=O
active: [5] 16 nM
inactive: all other assays above

CCCCC1C(=O)N(c2ccccc2)N(c2ccccc2)C1=O
active: [6] 37.5 µM
inactive: all other assays above

CCCCCCCCCCCC(C)=O
inactive: [3] | [9] | [10]
active: [1] 28.6 µM | [2] 35 µM | [4] 29.9 µM | [5] 16 nM | [6] 37.8 µM | [7] 28.1 µM | [8] 33.9 µM

Oc1ccccc1Cc1ccccc1O
active: [10] 11.7 µM
inactive: [1] | [2] | [3] | [4] | [5] | [7] | [8] | [9] | [10]

C=CC(=O)OCCCCCCCC(C)C
active: [10] 6.25 µM
inactive: all other assays above

COCC(=O)O
inactive: [3]

Nc1ccc(C(=O)O)cc1
not listed: [3]
inactive: all other assays above

Oc1c(Cl)cc(Cl)c(Cl)c1Cl
active: [1] 20 µM | [4] 20 µM | [5] 4310 nM | [6] 16.6 µM | [7] 31.5 µM | [8] 24.5 µM
inactive: [2] | [9] | [10]

c1ccc(Nc2cccc3ccccc23)cc1
active: [1] 27.6 µM and 24.6 µM | [2] 36.5 µM and 31.8 µM | [4] 31.8 µM and 34 µM | [5] 8.87 µM and 4.89 µM | [7] 35.2 µM and 33 µM | [8] 33.3 µM and 35.6 µM | [9] 27.4 µM and 28.4 µM
inactive: [10]

CC(C)C(=O)OCCOc1ccccc1
inactive: [3]

Cc1c(O)cccc1O
not listed: [3]
inactive: all other assays above

O=C1CCCCCCCCCCC1
not listed: [3]
inactive: all other assays above

CCC1(C)C(=O)N(Cl)C(=O)N1Cl (stereo unspecified)
not listed: [3]
inactive: all other assays above

Nc1nc(N)nc(-c2ccccc2)n1
not listed: [3] | [6]
inactive: all other assays above

Cc1c(C(=O)c2c[nH]n(C)c2=O)ccc(S(C)(=O)=O)c1C1=NOCC1
inactive: [3]

C=CCCCCCCCCC=O
not listed: [3]
inactive: all other assays above

CC(c1cc(C(C)(C)C)cc(C(C)(C)C)c1O)c1cc(C(C)(C)C)cc(C(C)(C)C)c1O
active: [7] 0.965 µM
not listed: [3]
inactive: all other assays above

C1CNCCN1
not listed: [3]
inactive: all other assays above
